# High-throughput results: PubChem, National Center for Advancing Translational Sciences (NCATS)
# This is a sample that favours compounds with a hit; in the whole collection about 4.7% have one here.
# D1 potentiator = potentiators of human D1 dopamine receptor | P21728 | HEK293 TREx D1 cells, calcium flux, dopamine EC20 potentiation | potentiation, % at 10 µM | hit rate 0.036% among 360,000 | AID 504651; in the data active means potentiation above about 30%
# D1 antagonist = antagonists of human D1 dopamine receptor. P21728. HEK293 TREx D1 cells, calcium flux, dopamine EC80; stronger effect = lower value. activity change, negative = inhibition, % at 10 µM. hit rate 3.2% among 360,000. AID 504652; in the data active means activity change below about -30%
#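 After overnight tetracycline induction at 30 C, force-coupled D1 HEK293 cells took up a no-wash calcium dye at room temperature. Compounds were added and monitored 180 s, and the response to EC80 dopamine was then recorded.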
# TRHR agonist = agonists of human TRH receptor | TRHR cells, calcium flux fluo-8, FDSS agonist mode | activation, % at 2 µM | P34981 | hit rate 0.18% among 360,000
# Target sequence (P34981 whole entry, looked up): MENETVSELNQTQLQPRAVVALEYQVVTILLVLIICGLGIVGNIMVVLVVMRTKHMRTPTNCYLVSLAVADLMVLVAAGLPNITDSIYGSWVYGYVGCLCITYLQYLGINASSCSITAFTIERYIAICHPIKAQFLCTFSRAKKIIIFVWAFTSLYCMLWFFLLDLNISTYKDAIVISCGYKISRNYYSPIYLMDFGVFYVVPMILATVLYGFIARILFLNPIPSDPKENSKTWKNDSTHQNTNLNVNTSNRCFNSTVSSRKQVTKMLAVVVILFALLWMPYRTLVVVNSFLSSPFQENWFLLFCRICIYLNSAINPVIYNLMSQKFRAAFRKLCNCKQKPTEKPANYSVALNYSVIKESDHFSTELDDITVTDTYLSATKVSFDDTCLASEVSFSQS
#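 Steps: seed TRHR cells overnight; add fluo-8 no-wash Ca dye, RT 30 min–1.5 h; record 10 s baseline; pin-transfer compounds; monitor fluorescence 1 cycle/s for the agonist window. Calcium increases flag candidate agonists.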
# TRHR PAM = allosterically enhances the human TRH receptor; TRHR cells, fluo-8 calcium fluorescence, EC20 TRH enhancement; enhancement, % at 2 µM; hit rate 0.66% among 360,000; in the data active means enhancement above about 30%
#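 TRHR-expressing cells loaded with fluo-8 calcium dye were read kinetically (ex 480/em 530) during compound addition, then stimulated with an EC20 of TRH (10 nM final). Enhancement of the Gq-mediated intracellular calcium response was scored.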
# D1 agonist = agonists of human D1 dopamine receptor | HEK293 T-REx D1 cells, calcium flux, agonist mode | activation, % at 2 µM | hit rate 1% among 360,000 | AID 504660
#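 Agonism was scored from calcium flux recorded over 180 s (1 read/s) after pintool compound addition, following a 10-cycle baseline. Cells were inducible force-coupled HEK293 TREx D1, plated overnight at 30 C and loaded with no-wash calcium dye.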
# A number is an active result; i = inactive; nt = no result shown. Unless noted, no stated cut-off is given here; in the data, active means activation above about 30%; inactive means the rest.
SMILES,D1 potentiator,D1 antagonist,TRHR agonist,TRHR PAM,D1 agonist
CN(C)S(=O)(=O)c1cccc(C(=O)Nc2cc(Cl)ccc2O)c1,i,i,i,i,i
CCO[C@H]1OC(C(N)=O)=C[C@@H](C)[C@@H]1CCCO,i,i,i,33,i
CCC(=O)N(CCC1(C(C)C)CCOC(C)(C)C1)C(C)c1cccs1 (centres undefined),i,i,i,i,i
O=C(C1CCN(S(=O)(=O)c2ccccc2)CC1)N1CCCCC1,i,i,i,i,i
COc1cc(/C=N/NC(=O)C23CC4CC(CC(C4)C2)C3)cc(Br)c1O,i,i,i,i,i
Cc1ccccc1C(=O)N/N=C1\SCC(=O)N1Cc1ccco1,i,i,i,37,i
CN1CCN(CC(=O)N2CCn3c4c(c5cc(C6CCCCC6)ccc53)CCCC42)CC1 (centres undefined),i,-38,i,i,i
COc1ccc(S(=O)(=O)N2CCCCC2C(=O)O)cc1OC (centres undefined),i,i,i,33,i
CNS(=O)(=O)c1cccc(C(=O)OCC(=O)/C=C2/N(C)c3ccccc3C2(C)C)c1,i,-43,i,i,i
COc1ccccc1Nc1nn2c(=O)c3ccc(C(=O)NC(C)c4ccccc4)cc3nc2s1 (centres undefined),i,i,i,i,i
CCn1c(CNC(=O)c2ccccc2Cl)cc2ccccc21,i,i,i,i,i
CCOC(=O)c1c(C)[nH]c(C(=O)OCc2ccccc2F)c1C,i,i,i,i,31
Cc1cccc2c1-c1sc(C(=O)N(C)c3cccc(Cl)c3)cc1CO2,i,i,i,i,i
CCN(CC)C(=O)CSc1nc(N)c(C(=O)Nc2ccc(OC)cc2)s1,i,-32,i,i,i
COc1ccc(C2(c3ccc(OC)cc3)NC(=O)N(CC(=O)Nc3ccc(OC(F)F)cc3)C2=O)cc1,i,i,i,i,i
N#Cc1c(SCC(=O)Nc2ccccc2C(F)(F)F)sc2c(O)cc(=O)[nH]c12,i,-33,i,i,i
CN(C)CCCN(C(=O)C1=COCCO1)c1nc2ccc(Br)cc2s1,i,-40.9,i,i,68.0
O=[S+]([O-])(c1ccc(-c2ccccc2)cc1)N1CCN([S+](=O)([O-])c2ccc3c(c2)OCCO3)CC1,i,i,i,i,i
COC(=O)CCn1cnc2onc(-c3cc(F)cc(F)c3)c2c1=O,i,i,i,i,i
O=C(CSc1nc(=O)[nH]c2c1CCC2)NCc1ccc(F)cc1,i,nt,i,i,i
COc1cc(OC)c(NC(=O)CCn2cccn2)cc1Cl,i,i,i,i,i
COc1ccc(S(=O)(=O)N2CCN(Cc3ccc4c(c3)OCO4)CC2)cc1C,i,i,i,i,i
CCn1c(SC(C)C)nnc1-c1c[nH]c2ccccc12,nt,-31,i,i,i
CC(C)(O)C#Cc1ccc(CN2CCN(CCc3ccccc3)C(CCO)C2)s1 (centres undefined),i,-37,i,i,i
Cc1cc(C)c(Cn2c3ccccc3c3cnn(CC(=O)NCc4ccc(Cl)cc4)c(=O)c32)c(C)c1,i,i,i,i,i
SMILES,D1 potentiator,D1 antagonist,TRHR agonist,TRHR PAM,D1 agonist
COc1cccc(CNc2ccc(F)c([N+](=O)[O-])c2)c1O,i,-31,i,i,i
COc1ccccc1NC(=O)c1nnn(-c2ccc(F)cc2)c1C,i,i,i,i,i
Cc1ccccc1OCC(=O)N/N=C1\SCC(=O)N1Cc1ccccc1,i,-43,i,i,i
COc1ccc(C)cc1S(=O)(=O)N1CCCC(C(=O)N2CCN(c3ccccc3)CC2)C1 (centres undefined),i,i,i,i,i
O=C(NCCC(=O)N1CCN(c2ncccn2)CC1)c1ccccc1,i,-33,i,i,i
O=C(O)c1c(-c2ccccc2)oc2ccc(OCc3c(F)cccc3Cl)cc12,i,i,i,i,36
C=CCC(=O)N1CCCC(CO)(Cc2ccc(F)cc2F)C1 (centres undefined),i,i,i,i,i
Cc1ccccc1C(=O)Nc1cc(NC(=O)c2ccccc2C)cc(C(=O)O)c1,i,-38.5,i,i,i
Cc1c(Cl)cccc1NS(=O)(=O)c1ccc2[nH]cc(C(=O)NC3CCCC3)c(=O)c2c1,i,i,i,i,i
O=C(CCCN1CCC(O)(c2ccc(Br)cc2)CC1)c1ccc(F)cc1,i,-87,i,i,70
Cc1ncc(CN2CCC(C(=O)Nc3ccc(Oc4cccnc4)cc3)CC2)cn1,i,i,i,i,i
